An excerpt weighted towards active compounds, which were near 2.4% of everything screened.
zVAD death inh: L929 zVAD cell death inhibition; viability rescue, % at 10 µM; L929 zVAD necroptosis rescue, ATP luminescence, 24 h; with zVAD 60 µM; AID 1377; 220,000 tested, 0.38% active;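 active = activation, scaled between plate controls, above about 75%, limit read from the data; inactive = activation under that limit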
MCL1 BIM primary: disrupts human MCL1 binding to BIM-BH3 peptide. GST-MCL1 / FITC-Bim-BH3 fluorescence polarization. inhibition, % at 10.9 µM. 320,000 tested, 0.68% active. AID 2057;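 active = inhibition above the mean inhibition of all tested compounds plus 3 SD, set per campaign, cut at about 40% in these data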;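 note: higher means more loss of mP so more displacement of Bim peptide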
Target sequence (Q07820 whole entry, looked up): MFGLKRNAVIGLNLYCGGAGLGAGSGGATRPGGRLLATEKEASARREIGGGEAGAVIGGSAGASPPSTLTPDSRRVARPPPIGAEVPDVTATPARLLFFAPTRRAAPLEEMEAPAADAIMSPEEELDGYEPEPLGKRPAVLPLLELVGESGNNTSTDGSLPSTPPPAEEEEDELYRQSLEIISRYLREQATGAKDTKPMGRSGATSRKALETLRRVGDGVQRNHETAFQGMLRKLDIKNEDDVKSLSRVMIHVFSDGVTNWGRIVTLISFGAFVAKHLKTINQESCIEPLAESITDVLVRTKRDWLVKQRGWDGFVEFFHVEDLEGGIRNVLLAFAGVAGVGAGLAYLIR
Mcl1-Bid inh: disrupts binding of human Mcl-1 to Bid peptide; Q07820; TR-FRET Mcl-1/Bid-Dy647 peptide binding, 1536-well; inhibition, % at 21.7 µM; 220,000 tested, 0.97% active;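 active = compounds that cut the binding signal by more than half at the single screening dose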;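 note: His-tagged Mcl-1 with europium anti-His antibody binding Bid BH3 peptide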
Mcl1-Noxa inh: disrupts binding of human Mcl-1 to Noxa peptide. AID 1022. Q07820. TR-FRET Mcl-1/Noxa peptide binding, 2 h. 220,000 tested, 1.5% active. inhibition, % at 21.7 µM;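 active = compounds that cut the protein-peptide binding signal by more than 50% relative to plate controls in a single-dose test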;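 note: His-tagged Mcl-1 with rhodamine Noxa BH3 peptide and terbium anti-His antibody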
Mcl-1 Bim block: human Bim-Mcl-1 interaction inhibition. Q07820. Bead-based flow cytometry, Bim peptide-Mcl-1 binding. inhibition, % at 10 µM. 190,000 tested, 0.1% active; in the data active = inhibition above about 40%
TNF necrop inh: inhibitors of TNF-alpha induced necroptosis in Jurkat FADD-/- cells | AID 463075 | 220,000 tested, 0.068% active | activation (protection from cell death), % at 10 µM | Jurkat FADD-/- TNF necroptosis rescue, ATP luminescence, 24 h; 0 = TNF only, 100 = no-TNF cells;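 active = activation, meaning protection from cell death, of at least 50% relative to plate controls; inactive = activation below 50%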;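 note: necroptosis triggered by 40 ng/mL TNF-alpha added together with compound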
Hits are given with their value; - = inactive; . = not tested or not shown; ! = not active in a repeat.

SMILES	zVAD death inh	MCL1 BIM primary	Mcl1-Bid inh	Mcl1-Noxa inh	Mcl-1 Bim block	TNF necrop inh
Cc1cccc(C2C3=C(Nc4[nH]n(-c5ccccc5)c(=O)c42)c2ccccc2C3=O)c1 (stereo not drawn)	-	.	-	65.2	-	-
N=C1/C(=C\c2ccc(-c3ccc(C(=O)O)cc3)o2)C(=O)N=C2SC=C(c3ccccc3)N12	-	.	95.8	116.9	.	-
CCOC(=O)/C=C1/N(C)c2ccccc2C1(C)C	-	-	-	-	.	-
Cc1n[nH]c(=S)c2nn(-c3ccccc3)c(C)c12	-	.	70.1	-	-	-
CCN(c1ccc(NC(=O)COC(=O)/C=C/c2cccs2)cc1)C(C)C	-	-	-	84	-	-
CN(C)/C=C\C(=C/C(=O)C(F)(F)F)Nc1ccccc1Oc1ccccc1	-	-	-	67	-	-
N=C1S/C(=C\c2ccc(-c3cccc(Cl)c3)o2)C(=O)N1c1nccs1	-	-	90.6	87.6	-	-
O=C(c1cccc(S(=O)(=O)N2CCc3ccccc3C2)c1)N1CCN(c2ccc(O)cc2)CC1	-	-	-	57	-	-
CCN(c1ccccc1)S(=O)(=O)c1ccc2[nH]cc(C(=O)N3CCOCC3)c(=O)c2c1	-	-	57	-	-	-
Cc1cc(Cl)ccc1NC(=O)COC(=O)CCNS(=O)(=O)c1ccccc1	.	-	.	.	.	.
COc1ccc(OC)c(/C=N/c2oc(-c3ccco3)c(-c3ccco3)c2C#N)c1	-	-	-	77.2	-	-
CCOc1ccc(OCC)c(NC(=O)CN2CCN(c3cc(C)ccc3C)CC2)c1	-	-	51.3	-	-	-
O=C(Nc1cccc(Cl)c1)Nc1nnc(-c2ccncc2)s1	-	-	-	90.8	-	-
CCC(=O)c1ccc(OCC(O)CN2CCOCC2)cc1 (stereo not drawn)	-	-	-	-	-	-
Cn1c(C(=O)N2CCCC(Nc3ccc(F)cc3)C2)cc2ccccc21 (stereo not drawn)	.	-	.	.	.	.
CCN(CCNC(=O)CN1CCN(Cc2ccc(Cl)cc2)C1=O)c1ccccc1	-	-	87	-	-	-
Cc1ccc(NC(=O)c2cc3ccccc3o2)cc1S(=O)(=O)N(C)C	-	.	-	-	-	-
CCCCn1c(N)c(Br)c(=O)[nH]c1=O	-	-	-	-	.	-
COc1cc(/C=C2\C(=O)NN(c3ccc(C)cc3)C2=O)cc([N+](=O)[O-])c1O	-	-	-	-	-	-
CC(=O)OCCCNc1cc(Sc2ccc(C)cc2)c2nonc2c1[N+](=O)[O-]	-	-	-	-	-	-
O=C(O)c1ccc(NC2=C/C(=N/S(=O)(=O)c3ccccc3)c3ccccc3C2=O)cc1	-	.	-	93	-	-
COC(=O)CCC(=O)OC1(C)C(=O)C2=CN(CCc3ccccn3)C(c3ccc(OC)cc3)=CC2=C(Br)C1=O (stereo not drawn)	.	40	.	.	.	.
COc1ccc2oc(-c3ccc(NC(=O)c4ccc(N5CCOCC5)c([N+](=O)[O-])c4)cc3)nc2c1	-	-	-	54.9	-	-
COc1ccccc1N(CC(=O)NCCSc1ccccn1)S(=O)(=O)c1ccccc1	.	-	.	.	.	.
CCn1nc([N+](=O)[O-])c(C(C#N)c2nc3cc(C(F)(F)F)ccc3s2)c(Cl)c1=O (stereo not drawn)	-	-	-	90	-	-
SMILES	zVAD death inh	MCL1 BIM primary	Mcl1-Bid inh	Mcl1-Noxa inh	Mcl-1 Bim block	TNF necrop inh
CCC1=NN2C(=N)/C(=C/c3c(C)nn(-c4ccccc4)c3Cl)C(=O)N=C2S1	-	-	-	-	-	-
O=C(Nc1nnc(-c2ccco2)s1)C1CCCCC1	-	-	55.9	-	-	-
Cc1cccc(NC(=O)CN(C)S(=O)(=O)c2cccc3nsnc23)c1C	-	-	-	-	-	-
O=C1NC(Cc2c[nH]c3ccccc23)C(=O)N1CCOc1ccc(F)cc1 (stereo not drawn)	-	-	-	-	-	64.7
Cc1c(C(=O)N/N=C/c2ccc(-c3ccccc3[N+](=O)[O-])o2)sc(N)c1C#N	-	-	80	99	-	-
CCn1c(=O)c2c(nc(SCC(=O)N3CCCC(C)C3)n2C)n(C)c1=O (stereo not drawn)	.	-	.	.	.	.
O=C1CCC([N+](=O)[O-])C(C2CC=CCC2)N1 (stereo not drawn)	.	-	.	.	.	.
O=C1/C(=C\c2ccc(O)cc2)SC(=S)N1c1cccnc1	-	-	-	73.1	-	-
CC(O)(CC(=O)O)CC(=O)O	.	-	.	.	.	.
Cn1c2ccccc2c(=O)c2c(=O)n(-c3ccccc3)c(C3CCCCC3)nc21	-	-	-	-	-	-
CC(=O)OCCCNc1cc(Sc2nc3ccccc3s2)c2nonc2c1[N+](=O)[O-]	-	-	-	64	-	-
COCC(=O)Nc1ncc(S(=O)(=O)c2ccc([N+](=O)[O-])cc2)s1	-	-	68	-	-	-
COc1ccc(C=O)cc1Cn1c(C)cc(C)c(C#N)c1=O	-	-	-	-	-	-
COc1ccc2nc(Nc3ccc4c(c3)OCO4)sc2c1	-	-	-	-	-	-
CCOc1ccc(C2C(C#N)=C(N)N(N(C)C)C3=C2C(=O)CC(C)(C)C3)cc1 (stereo not drawn)	.	-	.	.	.	.
O=C(NCc1ccc(Cl)cc1)c1cc(=O)[nH]c2ccccc12	.	-	.	.	.	.
O=C(N=Nc1c(O)[nH]c2ccccc12)c1cc(NS(=O)(=O)c2cccs2)cc(NS(=O)(=O)c2cccs2)c1	-	-	-	57	-	-
O=C(NCCCN1CCCC1=O)c1ccc2c(c1)OCO2	-	-	61.9	-	-	-
O=C(CNC(=O)c1ccc(S(=O)(=O)N2CCCC2)cc1)N/N=C/c1ccc(Cl)cc1	-	-	-	-	-	-
COc1cccc2sc(/N=C/N(C)C)nc12	-	-	56	-	.	-
Cc1cc(C)cc(N(CC(=O)O)S(=O)(=O)c2c(C)noc2C)c1	-	-	-	.	-	-
CCC(C)[C@H](NS(=O)(=O)c1ccc(C)cc1)C(=O)N1CCC(C(=O)N2CCC(C(=O)OC)CC2)CC1 (stereo partly drawn)	.	-	.	.	.	.
C/C(=N\OCC(=O)OCC(=O)N(C)c1ccccc1)c1ccc2c(c1)OCO2	.	-	.	.	.	.
COc1ccc(NC2CCCN(C(=O)CCc3cccc(Cl)c3)C2)cc1 (stereo not drawn)	.	-	.	.	.	.
O=C1C(=O)N(CCCn2ccnc2)C(c2ccc([N+](=O)[O-])cc2)/C1=C(\O)c1ccc2c(c1)OCCO2 (stereo not drawn)	.	-	.	.	.	.
Cc1ccc(S(=O)(=O)NCC(C)n2cncn2)cc1C (stereo not drawn)	.	-	.	.	.	.
O=c1c2cnn(-c3ccccc3)c2nc(-c2cccs2)n1-c1cccc(Cl)c1	-	-	79.3	-	-	-

Screens as filed in PubChem BioAssay.
